This passage reports growth results from PubChem BioAssay (NCI).

This is part of a sample that, as a whole, favours compounds with a hit. Of some 83,000 tested, about 20% had one in any assay.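 Cells were grown in 96-well plates and exposed to the test compound at a single concentration for 48 hours; results are reported as percent growth, with values below 10 considered active.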 A number with no mark means an inactive call. Activity calls are given as the source filed them.

What all share (assay): NCI-60 one-dose screen, 48 h (100 = growth as untreated, 0 = no growth, -100 = all killed)
Common to all, as to conditions: 10 µM unless noted

The subject of assay [1] is T-47D breast.
In assay [2] the test system is BT-549 breast.
Assay [3] deals with MDA-MB-435 melanoma.
The subject of assay [4] is SW-620 colon.
Assay [5] has as its system MCF7 breast.
Assay [6] concerns HCT-116 colon.
For assay [7], the system named is HCC-2998 colon.
Assay [8] deals with KM12 colon.

Consider `O=C(c1ccccc1)c1ccc(O)c2ncccc12`, for which the growth in assay [1] is 10.6%; in assay [2], 56.3%; in assay [3] it was 56.7%; in assay [4], 17.1%; in assay [5] it was 10.5%; in assay [6], 13.7%. Moreover, the growth is 35.8% in assay [7] and 27% in assay [8].
Regarding `Clc1ccccc1C(c1ccccc1)(c1ccccc1)n1ccnc1`, the growth in assay [1] was 13.4%; in assay [2], 42.5%; in assay [3] it was 33.8%; in assay [4] it was 43.6%; in assay [5], 18.3%; in assay [6] it was 22.3%. The growth in assay [7] was 52%; in assay [8], 27%.
On to `CC(=O)c1ccc2c(c1)CCc1ccccc1-2`, for which the growth was 97.8% in assay [1]; 104% in assay [2]; 100% in assay [3]; 102% in assay [4]; 90.2% in assay [5]; 96.6% in assay [6]. Also, the growth in assay [7] and in assay [8] was 109% each time.
As for `Cc1cc(N/N=C/c2ccccn2)nc2ccccc12`, the growth was 24.1% in assay [1]; 15.1% in assay [2]; 29.6% in assay [3]; 18.5% in assay [4]; 14% in assay [5]; 17.6% in assay [6]. The growth is 24.7% in assay [7] and 24.5% in assay [8].
Regarding `CCCCCCCCCCCC[n+]1ccccc1` (tested in a mixture with another compound), the growth in assay [1] was 14.4%; in assay [2], -57.6% (active); in assay [3], -74% (active); in assay [4], 0.841% (active); in assay [5] it was 2.79% (active); in assay [6], -9.07% (active). Moreover, the growth in assay [7] is -47.7% (active); in assay [8] it was -95.7% (active).
Consider `CCOC(=O)c1[nH]c(C#N)c(C(=O)OCC)c1C`, for which the growth in assay [1] is 96.6%; in assay [2] it was 109%; in assay [3], 94.4%; in assay [4] it was 103%; in assay [5], 103%; in assay [6] it was 103%. Besides, the growth is 103% in assay [7] and 107% in assay [8].
On to `S=c1[nH]c2cc(Cl)ccc2s1`, for which the growth was 90.4% in assay [1]; 100% in assay [2]; 98.8% in assay [3]; 113% in assay [4]; 95.2% in assay [5]; 96.6% in assay [6]. Besides, the growth in assay [7] is 97.4%; in assay [8] it was 96.5%.
Take `O=C(Nc1ccc(Cl)c(Cl)c1)OCc1ccco1`: the growth in assay [1] was 38.4%; in assay [2], 31.6%; in assay [3], 0.451% (active); in assay [4], 40.4%; in assay [5], 14.8%; in assay [6] it was 26.6%. Further, the growth in assay [7] is 56.4%; in assay [8] it was 8.03% (active).
Regarding `COc1cc(OC)c(/C=C/c2c3ccccc3cc[n+]2C)c(OC)c1`, the growth was 13% in assay [1]; 17.8% in assay [2]; 2.01% (active) in assay [3]; 28.2% in assay [4]; 12.9% in assay [5]; 18.5% in assay [6]. For the same molecule, the growth in assay [7] was 21.8%; in assay [8] it was 6.03% (active).
Take `CC12CCC(O)CC1=CCC1C2CCC2(C)C3=NN=CC3CC12` (centres undefined): the growth is 110% in assay [1]; 124% in assay [2]; 53% in assay [3]; 103% in assay [4]; 107% in assay [5]; 108% in assay [6]. The growth in assay [7] was 107%; in assay [8], 94.3%.
Take `OC(c1cc(C23CC4CC(CC(C4)C2)C3)nc2c(Cl)cc(Cl)cc12)C1CCCCN1` (centres undefined): the growth in assay [1] was -74.3% (active); in assay [2] it was 37.7%; in assay [3], -66.1% (active); in assay [4], -68.1% (active); in assay [5], -80.7% (active); in assay [6], -84% (active). Moreover, the growth is -71.7% (active) in assay [7] and -91.4% (active) in assay [8].
`O=C(O)c1cccc2cccc(-c3c4ccc(=O)c(O)c-4oc4c(O)c(O)ccc34)c12`: the growth in assay [1] was 98.9%; in assay [2], 93.8%; in assay [3], 100%; in assay [4], 97.3%; in assay [5], 101%; in assay [6] it was 91.2%. Also, the values for the growth in assay [7] and in assay [8] were 96.2% and 96%, respectively.
For `CCCCCC/C=C1\CCC(CN2CCCC2)C1=O` (centres undefined), the growth was 77.7% in assay [1]; 104% in assay [2]; 109% in assay [3]; 97.9% in assay [4]; 7.97% (active) in assay [5]; 84.5% in assay [6]. The growth in assay [7] was 107%; in assay [8], 75.4%.
For the molecule `O=S(=O)(O)c1cnccn1`, the growth is 78.6% in assay [1]; 95.3% in assay [2]; 105% in assay [3]; 112% in assay [4]; 98% in assay [5]; 86.5% in assay [6]. Also, the growth in assay [7] was 102%; in assay [8], 98.9%.
Regarding `CCOc1ccc(C(C[N+](=O)[O-])Sc2ccccc2N)cc1` (centres undefined), the growth was 42.8% in assay [1]; -74.9% (active) in assay [2]; 3.44% (active) in assay [3]; -40.4% (active) in assay [4]; 0.363% (active) in assay [5]; -55.6% (active) in assay [6]. Moreover, the results for the growth in assay [7] and in assay [8] were -82.3% (active) and -51.3% (active), respectively.
For the molecule `CCCCOS(=O)(=O)c1ccccc1`, the growth in assay [1] is 106%; in assay [2], 103%; in assay [3], 95.8%; in assay [4] it was 110%; in assay [5], 102%; in assay [6], 108%. Also, the growth is 117% in assay [7] and 109% in assay [8].
Consider `CC(C)c1ccc(Nc2n[nH]c(=S)s2)cc1`, for which the growth in assay [1] was 85.6%; in assay [2], 96.2%; in assay [3] it was 97.1%; in assay [4], 110%; in assay [5], 101%; in assay [6] it was 101%. Moreover, the growth in assay [7] is 91%.
With `O=C(CCl)N(c1ccccc1)c1ccccc1`, the growth was 110% in assay [1]; 106% in assay [2]; 98% in assay [3]; 108% in assay [4]; 102% in assay [5]; 111% in assay [6]. Further, the growth was 119% in assay [7] and 106% in assay [8].
On to `C/C(=N/NC(N)=S)c1ccc(C)cc1`, for which the growth was 22% in assay [1]; 105% in assay [2]; 96.1% in assay [3]; 75.3% in assay [4]; 25.6% in assay [5]; 8.6% (active) in assay [6]. The figures for the growth in assay [7] and in assay [8] were 110% and 104%, respectively.
As for `COC(=O)c1nc(=S)[nH]c(C(=O)OC)c1C(=O)c1ccc(Cl)c(Cl)c1`, the growth is 100% in assay [1]; 129% in assay [2]; 106% in assay [3]; 106% in assay [4]; 97.4% in assay [5]; 106% in assay [6]. Besides, the growth in assay [7] was 113%; in assay [8], 112%.
In the case of `COc1cc2c(c(OC)c1OC)-c1ccc(NCc3ccccc3)c(=O)cc1[C@@H](NC(C)=O)CC2`, the growth was 59.4% in assay [1]; 0.422% (active) in assay [2]; -54.8% (active) in assay [3]; 16.6% in assay [4]; 7.93% (active) in assay [5]; 9.33% (active) in assay [6]. The figures for the growth in assay [7] and in assay [8] were 10.6% and 12.7%, respectively.
For `O=C1c2ccccc2C(=O)c2c(O)c(Cl)cc(O)c21`, the growth in assay [1] was 28.1%; in assay [2], 98.7%; in assay [3], 102%; in assay [4], 72.6%; in assay [5], 49.9%; in assay [6], 6.19% (active). Moreover, the growth in assay [7] is 102%; in assay [8], 83.7%.
In the case of `CCCCCCCCCCCCSC(=N)N`, the growth is -35.5% (active) in assay [1]; 63.6% in assay [2]; -73.2% (active) in assay [3]; -61.5% (active) in assay [4]; -30.8% (active) in assay [5]; -64.2% (active) in assay [6]. The growth in assay [7] is -80.5% (active); in assay [8], -21.1% (active).
Regarding `NCCCN(CCCN)CCCNCc1c2ccccc2c(CNCCCN(CCCN)CCCN)c2ccccc12`, the growth is 80.9% in assay [1]; 103% in assay [2]; 107% in assay [3]; 100% in assay [4]; 97.1% in assay [5]; 90.6% in assay [6]. For the same molecule, the growth was 97.6% in assay [7] and 97.2% in assay [8].
In the case of `O=C1C=CC(=O)N1C1CCCCCCCCCCC1`, the growth in assay [1] was 56.9%; in assay [2], 87.5%; in assay [3], 82.6%; in assay [4], -27.4% (active); in assay [5] it was 69.8%; in assay [6], 0.595% (active). Besides, the growth is 106% in assay [7] and 104% in assay [8].
Consider `CCCN(CCC)C(=O)c1ccc(C)cc1`, for which the growth in assay [1] is 78.5%; in assay [2] it was 102%; in assay [3] it was 104%; in assay [4], 94.9%; in assay [5], 92.1%; in assay [6] it was 98.3%. In addition, the growth was 87.4% in assay [7] and 102% in assay [8].
Take `O=C(/C=C/C(Cl)(Cl)Cl)Nc1ccc(Cl)cc1`: the growth in assay [1] was 94.6%; in assay [2] it was 102%; in assay [3], 105%; in assay [4], 110%; in assay [5], 99.8%; in assay [6], 104%. Besides, the growth in assay [7] was 108%; in assay [8] it was 132%.
As for `S=C=Nc1ccc(N2CCOCC2)cc1`, the growth is 74.3% in assay [1]; 97.1% in assay [2]; 92% in assay [3]; 103% in assay [4]; 79.3% in assay [5]; 86.6% in assay [6]. The growth in assay [7] was 99.3%; in assay [8] it was 103%.
`CN(C)c1ccc(C(=C2C=CC(=[N+](C)C)C=C2)c2ccc(N(C)C)cc2)cc1`: the growth in assay [1] is -19.2% (active); in assay [2], -66% (active); in assay [3], -82.6% (active); in assay [4], -67.2% (active); in assay [5], -71.6% (active); in assay [6], -83.3% (active). Further, the values for the growth in assay [7] and in assay [8] were -91.6% (active) and -95.6% (active), respectively.
Consider `NC(=S)N/N=C\c1nccc2c(C(F)(F)F)cccc12`, for which the growth in assay [1] is 13.9%; in assay [2] it was 7.77% (active); in assay [3], 32.6%; in assay [4], 29.8%; in assay [5], 10.5%; in assay [6], 9.27% (active). The growth is 26.6% in assay [7] and 16% in assay [8].
Regarding `CCCCCCC1N=C(N)N=C(N)N1c1cccc(Cl)c1` (centres undefined), the growth in assay [1] was 51.8%; in assay [2], 25.2%; in assay [3], 24.1%; in assay [4], 27%; in assay [5], 22.4%; in assay [6] it was 16.6%. Further, the values for the growth in assay [7] and in assay [8] were 10.3% and 18.6%, respectively.
`Cc1cc2cccnc2c2ncccc12`: the growth in assay [1] was 2.22% (active); in assay [2] it was 36%; in assay [3], 35.9%; in assay [4], 31.6%; in assay [5], 3.96% (active); in assay [6], 14%. For the same molecule, the growth was 29.5% in assay [7] and 28.5% in assay [8].
As to `Nc1cccc2cccc([N+](=O)[O-])c12`, the growth in assay [1] was 113%; in assay [2] it was 105%; in assay [3], 108%; in assay [4], 106%; in assay [5] it was 86.6%; in assay [6], 104%. In addition, the growth in assay [7] was 103%; in assay [8] it was 113%.
Take `N=C(N)Sc1cccc[n+]1[O-]`: the growth was 63.1% in assay [1]; 80.3% in assay [2]; 62.9% in assay [3]; 46.9% in assay [4]; 14.6% in assay [5]; 9.31% (active) in assay [6]. Further, the growth in assay [7] is 74.7%; in assay [8] it was 55.1%.
With `CC1(C)OCC(COC(c2ccccc2)(c2ccccc2)c2ccccc2)O1` (centres undefined), the growth in assay [1] is 84.3%; in assay [2] it was 119%; in assay [3] it was 106%; in assay [4] it was 104%; in assay [5], 100%; in assay [6] it was 89.7%. The values for the growth in assay [7] and in assay [8] were 97.4% and 96.5%, respectively.
